Reference: PubChem BioAssay
Inconclusive results are not listed. Active and inactive are the calls of the source.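 Rule for the calls, unless noted: active = percent response above 42, roughly 3 SD of non-fluorescent test compounds; inactive = the rest.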

Columns and labels:
[1] = rapamycin-like changes in RPL19A-GFP expression – cell-based, S. cerevisiae, multiplex flow cytometry, primary screen (AID 1862; in the data active = percent of DMSO control GFP below about 86%;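 note: lower values mimic rapamycin by blocking the RPL19A rise seen in DMSO cells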); settings: S. cerevisiae RPL19A-GFP strain, flow cytometry fluorescence, 3 h; at 10 µM; stronger effect = lower value
[2] = TOR pathway GLN3 branch reporter MEP2-GFP changes – S. cerevisiae, multiplex flow cytometry, primary screen (AID 1867;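 active = GFP response, as percent of the DMSO control, above the screen-wide mean plus 3 SD, about 139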;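 note: median GFP channel fluorescence of barcode-gated MEP2-GFP cells measured by flow cytometry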); settings: S. cerevisiae MEP2-GFP strain, 3 h, at 10 µM, stronger effect = higher value, 100% means same as DMSO wells
[3] = TOR pathway RTG branch CIT2 reporter changes – S. cerevisiae, GFP fusion, multiplex flow cytometry, primary screen (AID 1870;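 active = percent response above a set limit, the screen-wide mean plus 3 SD, cut at about 130% in these data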;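 note: barcoded CIT2-GFP strain pooled with four other GFP strains with rapamycin as positive control; median GFP fluorescence per well over plate mean of DMSO wells so 100% = DMSO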); settings: S. cerevisiae CIT2-GFP expression, 3 h, at 10 µM, stronger effect = higher value
[4] = TOR pathway LAP4-GFP level changes – S. cerevisiae, multiplex flow cytometry, primary screen (AID 1873;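 active = GFP signal, as percent of the solvent control, above the screen mean plus 3 SD, about 149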); settings: S. cerevisiae LAP4-GFP expression, 3 h, at 10 µM, stronger effect = higher value
[5] = yeast AGP1-GFP level changes, GLN3 branch – cell-based, multiplex flow cytometry, S. cerevisiae, primary screen (AID 1887;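 active = GFP signal above the screen-wide mean plus 3 SD, that is over about 124.5% of the solvent control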;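 note: AGP1-GFP fusion strain of S. cerevisiae within a five-strain barcoded multiplex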); settings: 3 h, at 10 µM, stronger effect = higher value
[6] = reduced mouse 2C T cell binding to pMHC/ICAM-1 vesicles – MLPCN validation set, flow cytometry, LFA-1/ICAM-1 modulator project, pilot screen (AID 2523;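 active = response below a set limit, under 55% cells CD8-positive and vesicle-bound, and CD8 cells' 90th-percentile brightness under 279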;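 for vesicle binding response: mean PE anti-B7-1 fluorescence of CD8+ cells relative to row control; 100% = QL9-loaded vesicles with DMSO vehicle in the same plate row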); settings: 2C mouse CD8+ T cells, at 7 µM, stronger effect = lower value; double positive events: measured here: CD8+/vesicle+ event percentage
[7] = biological target: Integrin beta-1 (Homo sapiens) + Integrin alpha-4 (Homo sapiens) (UniProt P13612+P05556); assay: alpha4beta1 integrin LIBS antibody binding reduction – U937 cells, HUTS-21 mAb, flow cytometry, validation set, VLA-4 allosteric modulator project, pilot screen (AID 2674;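 active = inhibition above 50%, about 3 SD of the validation set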;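 note: antibody binding induced by the VLA-4 ligand LDV present at three times its Kd; 0% = LDV ligand with antibody and no compound and 100% = antibody without LDV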); settings: HUTS-21 LIBS mAb binding, at 6.7 µM, stronger effect = higher value, binding induced by LDV ligand
Sequence of Integrin beta-1 (Homo sapiens) + Integrin alpha-4 (Homo sapiens) (P05556 whole entry, looked up): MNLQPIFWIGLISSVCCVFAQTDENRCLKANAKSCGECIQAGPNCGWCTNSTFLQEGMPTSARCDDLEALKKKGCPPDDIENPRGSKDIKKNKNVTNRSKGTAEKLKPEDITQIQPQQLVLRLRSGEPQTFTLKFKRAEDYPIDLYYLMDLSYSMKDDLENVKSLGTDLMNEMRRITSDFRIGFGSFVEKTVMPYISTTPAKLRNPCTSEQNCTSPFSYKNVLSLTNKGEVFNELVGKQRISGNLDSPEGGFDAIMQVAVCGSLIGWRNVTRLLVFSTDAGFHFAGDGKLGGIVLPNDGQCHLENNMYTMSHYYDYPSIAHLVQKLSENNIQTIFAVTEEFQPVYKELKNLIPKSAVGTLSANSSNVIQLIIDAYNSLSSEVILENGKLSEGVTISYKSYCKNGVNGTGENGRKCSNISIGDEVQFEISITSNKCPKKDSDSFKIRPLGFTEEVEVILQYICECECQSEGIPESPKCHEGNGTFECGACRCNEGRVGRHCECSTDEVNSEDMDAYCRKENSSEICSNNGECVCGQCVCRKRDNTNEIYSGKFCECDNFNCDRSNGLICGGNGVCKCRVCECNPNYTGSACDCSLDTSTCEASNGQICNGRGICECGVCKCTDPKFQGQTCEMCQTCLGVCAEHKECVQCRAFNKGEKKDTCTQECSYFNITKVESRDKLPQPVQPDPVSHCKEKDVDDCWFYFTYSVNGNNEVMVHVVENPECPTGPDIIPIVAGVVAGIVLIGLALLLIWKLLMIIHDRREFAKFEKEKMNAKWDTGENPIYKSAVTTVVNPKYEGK
Sequence of Integrin beta-1 (Homo sapiens) + Integrin alpha-4 (Homo sapiens) (P13612 whole entry, looked up): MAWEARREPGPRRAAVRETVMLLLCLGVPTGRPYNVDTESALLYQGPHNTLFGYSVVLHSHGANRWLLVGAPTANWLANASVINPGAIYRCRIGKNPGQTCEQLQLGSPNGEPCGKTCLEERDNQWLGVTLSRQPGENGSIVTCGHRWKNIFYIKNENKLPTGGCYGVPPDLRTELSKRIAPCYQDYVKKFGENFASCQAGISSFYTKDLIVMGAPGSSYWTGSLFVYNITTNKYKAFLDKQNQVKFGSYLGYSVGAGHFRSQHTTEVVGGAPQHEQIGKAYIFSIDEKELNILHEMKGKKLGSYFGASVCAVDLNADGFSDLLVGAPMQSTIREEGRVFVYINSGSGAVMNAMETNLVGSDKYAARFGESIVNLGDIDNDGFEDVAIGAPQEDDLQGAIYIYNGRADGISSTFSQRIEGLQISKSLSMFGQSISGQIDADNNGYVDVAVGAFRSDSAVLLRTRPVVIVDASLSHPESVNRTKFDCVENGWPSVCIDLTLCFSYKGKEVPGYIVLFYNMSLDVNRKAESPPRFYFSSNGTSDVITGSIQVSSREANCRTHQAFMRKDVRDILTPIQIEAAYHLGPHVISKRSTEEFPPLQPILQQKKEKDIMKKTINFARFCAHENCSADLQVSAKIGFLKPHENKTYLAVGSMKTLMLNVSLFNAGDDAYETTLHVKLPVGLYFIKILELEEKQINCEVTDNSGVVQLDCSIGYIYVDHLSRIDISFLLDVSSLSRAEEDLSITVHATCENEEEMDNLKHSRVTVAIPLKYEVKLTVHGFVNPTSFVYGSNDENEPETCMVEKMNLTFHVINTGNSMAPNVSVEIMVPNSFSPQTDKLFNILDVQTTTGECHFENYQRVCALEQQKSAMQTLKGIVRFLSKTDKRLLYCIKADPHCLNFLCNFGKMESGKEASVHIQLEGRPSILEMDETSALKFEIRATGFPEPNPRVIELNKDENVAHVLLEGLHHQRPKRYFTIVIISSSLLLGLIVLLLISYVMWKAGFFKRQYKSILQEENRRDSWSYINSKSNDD

[8] = calorie-restriction mimetic ROS inhibitors, yeast – validation compound set, pilot screen (AID 2706;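 active = superoxide response below 65% of plate, a cut near 3 SD across the whole screen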;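 note: yeast exposed to compound for one week at 30 degrees C before staining; 100% = mean of all compound wells on the same plate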); settings: S. cerevisiae aging, superoxide DHE fluorescence; at 10 µM; stronger effect = lower value
[9] = biological target: Beta-adrenergic receptor kinase 1 (Homo sapiens) (UniProt P25098); assay: GRK2 binders displacing RNA aptamer, biochemical, validation, human GRK2, bead flow cytometry (AID 488806;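 active = aptamer binding inhibition above 30%, about 3 SD of noise from non-fluorescent compounds; inactive = inhibition at or below 30%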); settings: bead-bound GRK2, FAM-aptamer displacement, at 10 µM, stronger effect = higher value
Sequence of Beta-adrenergic receptor kinase 1 (Homo sapiens) (P25098 whole entry, looked up): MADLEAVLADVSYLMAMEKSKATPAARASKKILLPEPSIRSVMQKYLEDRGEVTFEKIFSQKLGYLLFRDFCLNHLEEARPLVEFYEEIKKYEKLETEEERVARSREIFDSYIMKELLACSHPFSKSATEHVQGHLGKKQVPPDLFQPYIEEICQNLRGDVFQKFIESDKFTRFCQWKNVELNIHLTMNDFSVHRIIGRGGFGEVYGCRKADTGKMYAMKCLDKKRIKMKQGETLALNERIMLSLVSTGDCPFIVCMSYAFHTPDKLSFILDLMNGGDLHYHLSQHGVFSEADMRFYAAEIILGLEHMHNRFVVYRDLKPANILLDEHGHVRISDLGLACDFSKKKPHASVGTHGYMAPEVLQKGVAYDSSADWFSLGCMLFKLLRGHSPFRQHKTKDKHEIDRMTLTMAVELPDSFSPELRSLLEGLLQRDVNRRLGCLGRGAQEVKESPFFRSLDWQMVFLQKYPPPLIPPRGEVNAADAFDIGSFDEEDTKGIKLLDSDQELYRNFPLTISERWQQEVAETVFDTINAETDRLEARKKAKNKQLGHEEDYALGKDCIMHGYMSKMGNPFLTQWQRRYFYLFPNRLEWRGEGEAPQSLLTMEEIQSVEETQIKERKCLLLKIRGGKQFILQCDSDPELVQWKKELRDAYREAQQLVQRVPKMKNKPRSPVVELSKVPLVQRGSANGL

[10] = biological target: Beta-2 adrenergic receptor (Homo sapiens) (UniProt P07550); assay: agonist-induced loss of surface beta2AR – cell-based, FAP fluorogen, flow cytometry, validation set, pilot screen (AID 504459); settings: Am2.2-beta2AR cells, at 10 µM, stronger effect = higher value;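 note: agonist-driven loss of surface beta2AR via internalization measured by FAP dye flow cytometry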
Sequence of Beta-2 adrenergic receptor (Homo sapiens) (P07550 whole entry, looked up): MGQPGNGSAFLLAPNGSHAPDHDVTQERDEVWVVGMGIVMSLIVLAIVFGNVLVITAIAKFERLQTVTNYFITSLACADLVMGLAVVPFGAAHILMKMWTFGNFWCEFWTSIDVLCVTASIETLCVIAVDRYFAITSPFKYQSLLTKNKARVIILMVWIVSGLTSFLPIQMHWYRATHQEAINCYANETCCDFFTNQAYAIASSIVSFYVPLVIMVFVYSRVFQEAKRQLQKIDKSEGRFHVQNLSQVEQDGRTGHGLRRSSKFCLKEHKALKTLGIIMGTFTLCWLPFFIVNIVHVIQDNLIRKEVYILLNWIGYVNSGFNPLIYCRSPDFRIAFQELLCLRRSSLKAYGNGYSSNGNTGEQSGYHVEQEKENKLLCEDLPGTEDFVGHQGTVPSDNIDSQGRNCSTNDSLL

[11] = biological target: AP-2 complex subunit beta (Homo sapiens) (UniProt P63010); assay: beta-arrestin/AP2 interaction blockers – biochemical, validation set, GST-AP2 beads, flow cytometry, pilot screen (AID 504541;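 active = inhibition above 54%, about 3 SD of non-fluorescent compounds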;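 note: AP2 carries R879A mutation and is captured from E. coli lysate; bead-bound FITC arrestin peptide fluorescence measuring arrestin peptide binding to AP2; 0% = DMSO wells and 100% = excess unlabeled arrestin peptide control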); settings: FITC arrestin peptide, at 10 µM, stronger effect = higher value, AP2 beta2 appendage fragment, R879A mutant
Sequence of AP-2 complex subunit beta (Homo sapiens) (P63010 whole entry, looked up, the tested form may be a part, one chain of several): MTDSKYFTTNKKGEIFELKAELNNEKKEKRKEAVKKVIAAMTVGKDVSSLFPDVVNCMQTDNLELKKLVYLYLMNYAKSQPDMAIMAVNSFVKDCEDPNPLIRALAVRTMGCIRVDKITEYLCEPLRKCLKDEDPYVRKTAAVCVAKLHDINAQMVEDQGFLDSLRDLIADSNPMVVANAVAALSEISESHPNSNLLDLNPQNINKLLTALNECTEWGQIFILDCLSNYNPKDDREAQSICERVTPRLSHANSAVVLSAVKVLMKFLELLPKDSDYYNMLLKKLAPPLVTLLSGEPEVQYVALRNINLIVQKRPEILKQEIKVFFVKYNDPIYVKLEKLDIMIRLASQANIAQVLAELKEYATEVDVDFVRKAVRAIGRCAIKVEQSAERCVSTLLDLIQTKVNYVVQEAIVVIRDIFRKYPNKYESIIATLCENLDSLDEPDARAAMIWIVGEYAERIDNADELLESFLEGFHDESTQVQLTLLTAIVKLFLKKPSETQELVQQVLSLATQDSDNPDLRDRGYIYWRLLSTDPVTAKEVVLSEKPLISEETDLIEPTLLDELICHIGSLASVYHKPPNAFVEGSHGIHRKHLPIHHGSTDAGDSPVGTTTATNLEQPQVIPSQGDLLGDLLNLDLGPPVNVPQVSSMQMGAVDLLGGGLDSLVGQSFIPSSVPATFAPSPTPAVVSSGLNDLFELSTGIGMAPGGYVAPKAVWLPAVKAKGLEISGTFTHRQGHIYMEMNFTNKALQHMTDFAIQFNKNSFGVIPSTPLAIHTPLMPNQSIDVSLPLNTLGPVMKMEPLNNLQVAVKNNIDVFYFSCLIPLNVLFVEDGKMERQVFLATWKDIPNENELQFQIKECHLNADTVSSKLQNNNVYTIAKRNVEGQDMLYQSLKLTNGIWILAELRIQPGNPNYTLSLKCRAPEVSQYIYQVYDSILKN

[12] = cytosolic pH regulators acting via V-ATPase – S. cerevisiae, pHLuorin, HTS validation (AID 504600; in the data active = response above about 15%;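 note: plate controls were DMSO for no effect and reference compound for full effect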); settings: V-ATPase proton transport, at 10 µM, stronger effect = higher value
[13] = system: anti-desmoglein-3 scFv antibody binding to human DSG3; assay: blockers of pathogenic pemphigus antibody–desmoglein-3 binding – biochemical, validation compound set, bead-based, flow cytometry, pilot screen (AID 588368;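 active = binding below the plate cutoff, the plate median minus 3 SD, with a reading above zero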;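 note: signal is the median channel fluorescence of bead-bound GFP antibody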); settings: Protein G beads, DSG3-Fc, scFv-GFP binding, at 10 µM, stronger effect = lower value
[14] = Nile Red efflux blockade in pump-expressing yeast – validation compound set, multiplex, phenotypic, pilot screen (AID 588506;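 active = efflux inhibition above 0.42, the validation set average plus 4 SD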;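 note: Nile Red retained in cells so higher fluorescence means more efflux inhibition; 0 = negative control wells and 1 = enniatin B 25 µM full block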); settings: S. cerevisiae pump-expressing triplex, Nile Red efflux flow cytometry; at 10 µM; stronger effect = higher value; the pumps come from Candida albicans
[15] = biological target: ATP-binding cassette sub-family B member 6 (Homo sapiens) (UniProt Q9NP58); assay: blockers of ABCB6-driven porphyrin uptake – K562-ABCB6 cells, flow cytometry, validation set, pilot screen (AID 588550;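 active = inhibition above the screen-wide mean plus 3 SD, about 51%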;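 note: 0% = DMSO wells and 100% = benzethonium chloride 70 µM positive control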); settings: K562-ABCB6 porphyrin accumulation, 1 h, at 10 µM, stronger effect = higher value
Sequence of ATP-binding cassette sub-family B member 6 (Homo sapiens) (Q9NP58 whole entry, looked up): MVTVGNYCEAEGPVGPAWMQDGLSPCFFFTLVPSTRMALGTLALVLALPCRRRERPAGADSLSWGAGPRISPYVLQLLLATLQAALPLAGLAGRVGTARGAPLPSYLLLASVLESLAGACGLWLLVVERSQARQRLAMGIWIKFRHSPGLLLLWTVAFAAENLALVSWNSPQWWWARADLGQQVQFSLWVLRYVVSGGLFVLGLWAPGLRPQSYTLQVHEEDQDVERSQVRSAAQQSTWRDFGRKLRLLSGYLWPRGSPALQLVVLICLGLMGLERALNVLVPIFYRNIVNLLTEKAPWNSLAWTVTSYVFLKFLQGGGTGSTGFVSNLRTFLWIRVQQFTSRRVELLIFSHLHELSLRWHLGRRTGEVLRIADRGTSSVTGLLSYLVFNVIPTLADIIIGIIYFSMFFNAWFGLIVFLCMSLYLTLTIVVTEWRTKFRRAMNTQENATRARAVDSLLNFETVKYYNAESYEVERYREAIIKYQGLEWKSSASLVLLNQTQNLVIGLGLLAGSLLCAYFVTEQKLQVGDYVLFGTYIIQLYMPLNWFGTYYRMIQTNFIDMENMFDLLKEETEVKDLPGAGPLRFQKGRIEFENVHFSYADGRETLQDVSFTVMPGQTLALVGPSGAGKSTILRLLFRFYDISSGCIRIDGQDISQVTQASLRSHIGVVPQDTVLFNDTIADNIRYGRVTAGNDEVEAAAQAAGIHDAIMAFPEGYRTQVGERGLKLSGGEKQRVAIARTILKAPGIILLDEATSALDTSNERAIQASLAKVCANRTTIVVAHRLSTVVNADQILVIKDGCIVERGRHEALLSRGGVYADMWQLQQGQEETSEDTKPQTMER

[16] = AML differentiation inducers, ER-HoxA9 marrow cells – cell-based, GFP/MAC1 double positive, flow cytometry, validation set, primary screen (AID 588685;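 active = differentiation response of at least 50%, scaled between solvent and reference control, from cells with both markers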;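 note: compound exposure lasts four days before antibody staining and flow analysis; 0% = DMSO wells and 100% = 5 µM fulvestrant positive control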); settings: stronger effect = higher value, normalized: vehicle 0, fulvestrant 100

| SMILES | percent of DMSO control GFP [1] | GFP response vs DMSO [2] | percent response of DMSO control [3] | GFP response vs DMSO [4] | GFP response, % of DMSO [5] | double positive events [6] [%] | vesicle binding response [6] | inhibition [7] | superoxide response (% of plate) [8] | aptamer binding inhibition [9] | response [10] | inhibition [11] | response [12] | binding (% of control) [13] | efflux inhibition (fraction of control) [14] | inhibition [15] | differentiation response [16] |
| --- | --- | --- | --- | --- | --- | --- | --- | --- | --- | --- | --- | --- | --- | --- | --- | --- | --- |
| O=C(NC(=S)Nc1ccc(N2CCN(C(=O)c3ccccc3)CC2)cc1)c1cccs1 | 96.3% (inactive) | 126% (inactive) | 116% (inactive) | 77% (inactive) | 96.1% (inactive) | 51.4 | 106% (inactive) | -4.21% (inactive) | 101% (inactive) | 0% (inactive) | -15.7% (inactive) | -3.24% (inactive) | 1.01% (inactive) | 107% (inactive) | -0.28 (inactive) | 13% (inactive) | -0.82% (inactive) |
| Cn1c([N+](=O)[O-])cnc1COC(N)=O | 92.8% (inactive) | 136% (inactive) | 103% (inactive) | 83.6% (inactive) | 88.9% (inactive) | 62.7 | 157% (inactive) | 8.4% (inactive) | 98.7% (inactive) | 4% (inactive) | 5.28% (inactive) | -5.93% (inactive) | -3.52% (inactive) | 105% (inactive) | -0.35 (inactive) | 11% (inactive) | -3.28% (inactive) |
| CN1CCN(CCCN2c3ccccc3Sc3ccc(Cl)cc32)CC1 | 99.3% (inactive) | 102% (inactive) | 97% (inactive) | 113% (inactive) | 120% (inactive) | 61.4 | 179% (inactive) | 63.6% (active) | 70.1% (inactive) | 0% (inactive) | -15% (inactive) | 0.77% (inactive) | 1.39% (inactive) | 106% (inactive) | -0.17 (inactive) | 7% (inactive) | 3.88% (inactive) |
| CCOc1ccc(N2C(=O)CNC2=S)cc1 | 106% (inactive) | 106% (inactive) | 105% (inactive) | 110% (inactive) | 109% (inactive) | 66.1 | 202% (inactive) | -0.27% (inactive) | 105% (inactive) | 2% (inactive) | -17.9% (inactive) | 11.9% (inactive) | -2.61% (inactive) | 106% (inactive) | -0.09 (inactive) | -4% (inactive) | 3.88% (inactive) |
| C1CCC(C(CC2CCCCN2)C2CCCCC2)CC1 (stereo not drawn) | 97.9% (inactive) | 107% (inactive) | 101% (inactive) | 130% (inactive) | 116% (inactive) | 62 | 170% (inactive) | -17.3% (inactive) | 119% (inactive) | -11% (inactive) | 26.4% (inactive) | -6.24% (inactive) | 2.51% (inactive) | 109% (inactive) | 0.12 (inactive) | -5% (inactive) | -5.97% (inactive) |
| O=C(Cc1c[nH]c2ccccc12)OCCOC(=O)Cc1c[nH]c2ccccc12 | 104% (inactive) | 96.6% (inactive) | 110% (inactive) | 100% (inactive) | 101% (inactive) | 60.9 | 111% (inactive) | -3.77% (inactive) | 103% (inactive) | -1% (inactive) | -3.51% (inactive) | -12.4% (inactive) | 1.88% (inactive) | 99.6% (inactive) | -0.12 (inactive) | -4% (inactive) | -4.57% (inactive) |
| CS(=O)(=O)NCc1ccc(C(=O)NCc2ccccc2)cc1 | 98.4% (inactive) | 107% (inactive) | 100% (inactive) | 127% (inactive) | 123% (inactive) | 55.6 | 174% (inactive) | -19% (inactive) | 105% (inactive) | -8% (inactive) | -27.9% (inactive) | -12% (inactive) | 4.07% (inactive) | 98.7% (inactive) | -0.04 (inactive) | -5% (inactive) | -3.02% (inactive) |
| O=C(OCC(O)C(O)COC(=O)c1ccccc1)c1ccccc1 (stereo not drawn) | 102% (inactive) | 105% (inactive) | 105% (inactive) | 106% (inactive) | 107% (inactive) | 58.5 | 102% (inactive) | -10.5% (inactive) | 105% (inactive) | -1% (inactive) | -4.55% (inactive) | 2.63% (inactive) | -5% (inactive) | 97.7% (inactive) | 0.17 (inactive) | 2% (inactive) | -16.3% (inactive) |
| CCOC(=O)C1C(=O)OC(C)(C)C1C(C)C(=O)c1ccc(C)cc1 (stereo not drawn) | 100% (inactive) | 103% (inactive) | 93.1% (inactive) | 110% (inactive) | 116% (inactive) | 61.9 | 218% (inactive) | -6.23% (inactive) | 118% (inactive) | 3% (inactive) | -17.2% (inactive) | -19% (inactive) | -5.62% (inactive) | 102% (inactive) | -0.09 (inactive) | 5% (inactive) | 13.7% (inactive) |
